Assay results as given in PubChem BioAssay (Tox21).
Records with an inconclusive call do not appear. The source made the active and inactive calls. Unless noted, calls come from the whole dose curve.

How the values were obtained:
[1] = Nuclear factor erythroid 2-related factor 2/antioxidant responsive element (Nrf2/ARE) small molecule agonists: qHTS cell viability counter screen in human keratinocytes (AID 1919968; active = well fitted curve in the direction sought with a large enough effect in the repeat runs; an effect the other way counts as inactive or inconclusive; note: nearly all actives have a fitted effect of over 55% in size)
Procedure, shortened: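 Stably transfected HaCaT (KeratinoSens), 1,500/well. Test agents in DMSO were applied for 23 h, 37 C/5% CO2. CellTiter-Fluor was incubated 1 h before the fluorescence read.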

[2] = Nuclear factor erythroid 2-related factor 2/antioxidant responsive element (Nrf2/ARE) small molecule agonists: luciferase reporter gene qHTS assay in human keratinocytes (AID 1919969); note: nearly all actives have a fitted effect of over 35% in size
[3] = target: Gonadotropin-releasing hormone receptor (Homo sapiens) (UniProt P30968); test: Human gonadotropin-releasing hormone receptor (GnRHR) small molecule agonists, calcium flux assay in GnRHR-HEK293 cells (AID 1920063); note: nearly all actives have a fitted effect of over 35% in size
Chain of Gonadotropin-releasing hormone receptor (Homo sapiens) (P30968 whole entry, looked up): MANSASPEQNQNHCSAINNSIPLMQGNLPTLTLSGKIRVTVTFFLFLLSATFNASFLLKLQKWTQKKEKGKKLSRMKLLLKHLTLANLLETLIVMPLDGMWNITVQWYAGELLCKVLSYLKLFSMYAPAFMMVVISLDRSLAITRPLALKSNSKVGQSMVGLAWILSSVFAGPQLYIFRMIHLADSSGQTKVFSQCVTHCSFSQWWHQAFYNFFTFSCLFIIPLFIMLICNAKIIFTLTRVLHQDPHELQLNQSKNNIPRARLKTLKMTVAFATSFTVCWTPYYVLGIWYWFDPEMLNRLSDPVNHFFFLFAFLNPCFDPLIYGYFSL
Procedure, shortened: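 Stable human GnRHR HEK293 line. 18 h plating, then calcium dye for 1 h at 37 C. Agonist-mode compound addition from DMSO stocks; fluorescence monitored 3 min.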

[4] = target: KiSS-1 receptor (Homo sapiens) (UniProt Q969F8); test: Human kisspeptin (KISS1R) small molecule agonists, calcium flux assay in KISS1R-HEK293 cells (AID 1920064; active = well fitted curve in the direction sought with a large enough effect in the repeat runs; an effect the other way counts as inactive or inconclusive)
Chain of KiSS-1 receptor (Homo sapiens) (Q969F8 whole entry, looked up): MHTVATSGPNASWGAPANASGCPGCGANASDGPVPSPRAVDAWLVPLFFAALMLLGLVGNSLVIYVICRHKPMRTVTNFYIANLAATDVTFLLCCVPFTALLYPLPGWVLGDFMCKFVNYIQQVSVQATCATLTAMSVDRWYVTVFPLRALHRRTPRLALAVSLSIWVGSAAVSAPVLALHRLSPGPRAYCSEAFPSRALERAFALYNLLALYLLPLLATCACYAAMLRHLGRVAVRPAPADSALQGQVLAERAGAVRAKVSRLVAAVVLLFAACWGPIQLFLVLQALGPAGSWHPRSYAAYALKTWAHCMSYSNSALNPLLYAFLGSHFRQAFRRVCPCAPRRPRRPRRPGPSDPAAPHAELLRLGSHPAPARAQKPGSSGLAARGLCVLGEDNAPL
Procedure, shortened: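 After overnight (18 h) culture at 37 C/5% CO2, human KISS1R-HEK293 cells received calcium dye for 1 h, then test compound; emission at 540 nm (excitation 480 nm) was tracked for 3 min.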

[5] = G protein-coupled receptor (GPCR) small molecule agonists, calcium flux assay: HEK293 wild type cell line counter screen (AID 1920065)
Procedure, shortened: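 Following 18 h incubation at 37 C/5% CO2, plates got calcium dye for 1 h; compounds, ATP or DMSO were then pinned in and fluorescence followed kinetically (480/540 nm).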

[6] = p53 small molecule agonists, cell-based qHTS assay with human liver microsomes (AID 1963577);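 note: p53 response element beta-lactamase reporter cells with liver microsomes plus NADPH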
Procedure, shortened: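 Reporter activation was measured by LiveBLAzer fluorescence intensity in p53RE-bla cells, which had been exposed to compounds for 16 h at 37 C alongside 0.5 mg/mL human liver microsomes and 0.5 mg/mL NADPH (final concentrations).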

[7] = p53 small molecule agonists, cell-based qHTS assay with rat liver microsomes (AID 1963578)
Procedure, shortened: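 Compound in DMSO added to p53RE-bla cells 5 h post-plating; rat microsomes/NADPH 0.5 mg/mL final; 16 h, 37 C; LiveBLAzer 2 h RT.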

[8] = p53 small molecule agonists, cell-based qHTS assay with human liver microsomes: qHTS cell viability counter screen (AID 1963579); note: nearly all actives have a fitted effect of over 45% in size
Procedure, shortened: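 HLM-supplemented (0.5 mg/mL final) and NADPH-supplemented (0.5 mg/mL final) p53RE-bla cultures, 4,000 cells per well, were dosed with compounds in DMSO for 16 h at 37 C; luminescent ATP detection (CellTiter-Glo, 30 min, room temperature) quantified surviving cells.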

[9] = p53 small molecule agonists, cell-based qHTS assay with rat liver microsomes: qHTS cell viability counter screen (AID 1963580); note: nearly all actives have a fitted effect of over 45% in size
Procedure, shortened: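 Cytotoxicity counter screen: intracellular ATP measured by CellTiter-Glo luminescence in the same wells as the beta-lactamase reporter read, on HCT-116 p53RE-bla cells exposed 16 h at 37 C to compounds with rat liver microsomes and NADPH, each 0.5 mg/mL final.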

[10] = p53 small molecule agonists, cell-based qHTS assay: qHTS cell viability counter screen (AID 1963581); note: nearly all actives have a fitted effect of over 45% in size
Procedure, shortened: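 qHTS counter screen: 16 h compound exposure at 37 C of p53RE-bla HCT-116 cells (4,000 per well, seeded 5 h prior), cell viability by ATP luminescence.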

[11] = p53 small molecule agonists, cell-based qHTS assay (AID 1963582; active = well fitted activation curve with a large enough effect in the signal ratio in the repeat runs, not every such curve was filed as active; the % refers to the signal ratio)
Procedure, shortened: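 Measured: fluorescence from cleaved LiveBLAzer substrate. System: p53RE-bla cells, 16 h compound treatment at 37 C, 2 h substrate step at room temperature.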

[12] = target: 5-hydroxytryptamine receptor 2A (Homo sapiens) (UniProt P28223); test: 5-hydroxytryptamine receptor 2A (HTR2A) small molecule antagonists, cell-based qHTS assay (AID 1963586); note: nearly all actives have a fitted effect of over 45% in size
Chain of 5-hydroxytryptamine receptor 2A (Homo sapiens) (P28223 whole entry, looked up): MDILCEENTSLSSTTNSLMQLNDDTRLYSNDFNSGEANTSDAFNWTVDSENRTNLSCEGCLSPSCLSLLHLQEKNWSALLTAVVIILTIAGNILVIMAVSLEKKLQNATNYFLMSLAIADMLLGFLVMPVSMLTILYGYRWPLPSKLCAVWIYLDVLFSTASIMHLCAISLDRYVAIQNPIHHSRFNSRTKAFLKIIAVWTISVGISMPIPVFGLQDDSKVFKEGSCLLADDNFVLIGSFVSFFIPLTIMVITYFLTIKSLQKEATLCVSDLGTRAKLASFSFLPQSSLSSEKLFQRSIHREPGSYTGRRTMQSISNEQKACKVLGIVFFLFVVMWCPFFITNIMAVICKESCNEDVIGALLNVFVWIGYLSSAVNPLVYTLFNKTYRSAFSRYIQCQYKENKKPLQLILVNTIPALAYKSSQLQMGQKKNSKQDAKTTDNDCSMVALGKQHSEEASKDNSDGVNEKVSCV
Procedure, shortened: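 CHO cells stably expressing human HTR2A were plated for 18 h at 37 C, then loaded with calcium dye for 1 h. Compounds were preincubated 5 min at room temperature before DOI (4 nM solution) was added. Kinetic fluorescence was read for 3 min.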

[13] = target: 5-hydroxytryptamine receptor 2A (Homo sapiens) (UniProt P28223); test: 5-hydroxytryptamine receptor 2A (HTR2A) small molecule agonists, cell-based qHTS assay (AID 1963587); note: nearly all actives have a fitted effect of over 30% in size
Procedure, shortened: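 CHO cells stably expressing human HTR2A, plated 18 h, loaded with calcium dye 1 h at 37 C. Agonist mode: compounds added and intracellular calcium fluorescence recorded kinetically for 2 min at 1 sec intervals.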

[14] = target: Muscarinic acetylcholine receptor M1 (Homo sapiens) (UniProt P11229); test: Cholinergic receptor muscarinic 1 (CHRM1) small molecule antagonists, cell-based qHTS assay (AID 1963588); note: nearly all actives have a fitted effect of over 40% in size
Chain of Muscarinic acetylcholine receptor M1 (Homo sapiens) (P11229 whole entry, looked up): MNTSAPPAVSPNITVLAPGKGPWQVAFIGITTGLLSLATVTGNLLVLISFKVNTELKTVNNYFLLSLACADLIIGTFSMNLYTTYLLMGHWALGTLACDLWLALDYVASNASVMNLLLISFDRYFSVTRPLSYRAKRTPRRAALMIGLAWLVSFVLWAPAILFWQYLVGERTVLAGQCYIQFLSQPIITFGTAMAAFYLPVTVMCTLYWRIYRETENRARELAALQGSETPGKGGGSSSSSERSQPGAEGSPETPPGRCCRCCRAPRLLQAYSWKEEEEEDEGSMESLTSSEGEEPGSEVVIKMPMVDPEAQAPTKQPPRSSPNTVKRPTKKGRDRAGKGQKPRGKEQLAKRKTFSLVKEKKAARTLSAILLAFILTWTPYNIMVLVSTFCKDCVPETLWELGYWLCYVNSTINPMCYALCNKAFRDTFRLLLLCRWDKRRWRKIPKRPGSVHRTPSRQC
Procedure, shortened: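 Compounds were tested at 15 concentrations in three independent runs. Dye-loaded CHRM1-CHO cells were exposed 5 min at room temperature before stimulation by acetylcholine added at 50nM. Intracellular calcium was read kinetically on FDSS for 3 min.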

[15] = cAMP Responsive Elements (CRE) small molecule agonists, cell-based qHTS assay (AID 1963590)
Procedure, shortened: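 Test agents in DMSO were incubated 3 h at 37 C/5% CO2 with CRE-bla HEK 293T cells seeded 18 h earlier; LiveBLAzer B/G FRET substrate was added and read after 2 h at room temperature.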

[16] = cAMP Responsive Elements (CRE) small molecule antagonists, cell-based qHTS assay (AID 1963591; active = well fitted inhibition curve with a large enough effect in the signal ratio in the repeat runs, not every such curve was filed as active; the % refers to the signal ratio)
Procedure, shortened: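 Reporter line CRE-bla HEK 293T in dialyzed-FBS DMEM; cells preincubated 18 h, treated 3 h with compound plus NKH477 (0.25 uM final); LiveBLAzer FRET, 2 h RT.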

[17] = target: Beta-2 adrenergic receptor (Homo sapiens) (UniProt P07550); test: Adrenergic beta2 receptor (ADRB2) small molecule antagonists, cell-based qHTS assay (AID 1963592); note: series mostly up to about 92 µM; nearly all actives have a fitted effect of over 50% in size
Chain of Beta-2 adrenergic receptor (Homo sapiens) (P07550 whole entry, looked up): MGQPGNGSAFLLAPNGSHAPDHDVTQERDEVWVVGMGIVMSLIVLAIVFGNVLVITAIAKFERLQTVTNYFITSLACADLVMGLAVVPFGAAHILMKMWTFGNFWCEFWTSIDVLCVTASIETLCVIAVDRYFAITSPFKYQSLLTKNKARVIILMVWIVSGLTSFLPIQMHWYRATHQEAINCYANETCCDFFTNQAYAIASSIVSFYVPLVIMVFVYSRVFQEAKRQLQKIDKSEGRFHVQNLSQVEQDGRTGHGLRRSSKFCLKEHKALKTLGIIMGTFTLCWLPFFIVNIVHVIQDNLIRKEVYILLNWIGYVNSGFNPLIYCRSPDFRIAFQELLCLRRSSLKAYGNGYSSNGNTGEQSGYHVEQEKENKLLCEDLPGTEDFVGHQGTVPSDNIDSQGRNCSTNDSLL
Procedure, shortened: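 Assay format: CHO-ADRB2 cells, 18-20hr seeding at 37C/5% CO2, then compound plus 1nM isoproterenol agonist mix for 0.5hr RT. Homogeneous time-resolved fluorescence cAMP detection after 1hr, expressed as 665/615 nm ratio.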

[18] = target: Beta-2 adrenergic receptor (Homo sapiens) (UniProt P07550); test: Adrenergic beta2 receptor (ADRB2) small molecule agonists, cell-based qHTS assay (AID 1963593);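 note: CHO cells stably overexpressing human ADRB2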
Procedure, shortened: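 CHO cells stably over-expressing ADRB2 were plated overnight at 37C, then dosed with compounds plus a stimulation mix containing 100uM IBMX and 25uM Ro-20-1724 for 0.5hr at room temperature. cAMP was measured by HTRF competition, 1hr.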

[19] = target: D(2) dopamine receptor (Homo sapiens) (UniProt P14416); test: Dopamine D2 receptor (DRD2) small molecule agonists, cell-based qHTS assay (AID 1963594); note: nearly all actives have a fitted effect of over 35% in size
Chain of D(2) dopamine receptor (Homo sapiens) (P14416 whole entry, looked up): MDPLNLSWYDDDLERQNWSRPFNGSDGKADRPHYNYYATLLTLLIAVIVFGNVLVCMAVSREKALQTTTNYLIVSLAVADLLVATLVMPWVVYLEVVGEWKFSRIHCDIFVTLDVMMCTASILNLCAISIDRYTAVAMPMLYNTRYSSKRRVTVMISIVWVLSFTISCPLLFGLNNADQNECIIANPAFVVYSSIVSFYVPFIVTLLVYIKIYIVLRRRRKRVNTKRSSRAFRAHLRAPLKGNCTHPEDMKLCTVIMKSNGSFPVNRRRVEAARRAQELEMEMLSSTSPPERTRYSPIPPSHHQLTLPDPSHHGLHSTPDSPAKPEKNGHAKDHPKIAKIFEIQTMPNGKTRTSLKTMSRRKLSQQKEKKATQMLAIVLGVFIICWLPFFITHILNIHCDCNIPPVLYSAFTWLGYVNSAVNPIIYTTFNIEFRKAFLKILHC
Procedure, shortened: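 HEK293 cells stably expressing human DRD2, pre-treated with PDE inhibitor Ro20-1724 (0.1 mM final) and compound 10 min at room temperature, then stimulated with NKH477 (200nM […]) for 30 min. cAMP read by HTRF (665/620 nm).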

[20] = target: D(2) dopamine receptor (Homo sapiens) (UniProt P14416); test: Dopamine D2 receptor (DRD2) small molecule antagonists, cell-based qHTS assay (AID 1963595; active = well fitted inhibition curve with a large enough effect in the signal ratio in the repeat runs, with a control signal flat; the % refers to the signal ratio)
Procedure, shortened: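 Cells were plated and grown for 24 h at 37 °C. Ro20-1724 (0.1 mM final) went in first, then compound for 10 min. NKH477 (200 nM) with quinpirole (12 nM) followed for 30 min at RT, then HTRF detection reagents for 1 h.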

Measured: Potency

OCCOCCOCCO
inactive: [1] | [2] | [3] | [4] | [5] | [6] | [7] | [8] | [9] | [10] | [11] | [12] | [13] | [14] | [15] | [16] | [17] | [18] | [19] | [20]

COc1ccc(C(=O)c2ccccc2O)c(O)c1
inactive: [1] | [2] | [3] | [4] | [5] | [6] | [7] | [8] | [9] | [10] | [11] | [12] | [13] | [14] | [16] | [17] | [19] | [20]

C=CCOC(=O)c1ccccc1C(=O)OCC=C
inactive: [1] | [2] | [3] | [4] | [5] | [6] | [7] | [8] | [9] | [10] | [11] | [12] | [13] | [14] | [15] | [17] | [18] | [19] | [20]

C=C(C)C(=O)OCC(CC)(COC(=O)C(=C)C)COC(=O)C(=C)C
inactive: [1] | [2] | [3] | [4] | [5] | [6] | [7] | [8] | [9] | [10] | [11] | [12] | [17] | [19] | [20]

c1cc(-c2ccncc2)ccn1
inactive: [1] | [2] | [3] | [4] | [5] | [6] | [7] | [8] | [9] | [10] | [11] | [12] | [13] | [15] | [16] | [17] | [18] | [19] | [20]

C=CCOC(=O)C(=C)C
inactive: [1] | [2] | [3] | [4] | [5] | [6] | [7] | [8] | [9] | [10] | [11] | [12] | [13] | [14] | [15] | [16] | [18] | [19] | [20]

O=[N+]([O-])c1cc(C(F)(F)F)ccc1Cl
inactive: [1] | [2] | [3] | [4] | [5] | [6] | [7] | [8] | [9] | [10] | [11] | [13] | [14] | [15] | [16] | [17] | [18] | [19] | [20]

CN(C)CCOC(=O)COc1ccc(Cl)cc1
inactive: [1] | [2] | [3] | [4] | [5] | [6] | [7] | [8] | [9] | [10] | [11] | [12] | [13] | [16] | [17] | [18] | [19] | [20]
